Results published in PubChem BioAssay (NCATS).
Records with an inconclusive call do not appear. The source made the active and inactive calls. Unless noted, calls follow the shape of the dose curve; as a rule, active = well fitted curve in either direction with a large enough effect (not every such curve was filed as active); inconclusive = small, poorly fitted or top-dose-only effect, or another doubt; inactive = flat fitted curve, though single readings scatter.

How the values were obtained:
[1] = AP1 Signaling Pathway (AID 357); details: ME-180 AP-1-bla reporter, EGF-induced, beta-lactamase ratio, 5 h; at 17.2 µM (top of the series) unless noted; also: % is scaled to controls: 0 for no effect and ±100 for the full control effect
How it was run: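 Modulation of EGF-driven AP-1 transcription was assessed with a beta-lactamase reporter in ME-180 cells. Compound and EC50 EGF were co-incubated 5 hours at 37 °C before 2.5-hour CCF4 loading at room temperature and dual-emission reading.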

[2] = NFAT Signaling Pathway (AID 444); details: Jurkat NFAT-bla M1, carbachol, beta-lactamase ratio, 5 h; at 17.2 µM (top of the series) unless noted;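 also: carbachol stimulus at about its EC50 of 1 µM final; % is scaled to controls: 0 for no effect and ±100 for the full control effect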
How it was run: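 Jurkat cells with NFAT-driven β-lactamase reporter and co-expressed M1 receptor, stimulated with carbachol (final 1 uM, ~EC50), compound titration, 5 h at 37 °C. CCF4 loaded 1 h at RT; 460/530 nm ratio gave %activity and AC50.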

[3] = Stat Signaling Pathway (AID 446);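 also: ME-180 cervical cancer cells given 40 pM IL-6 alongside compound; SIE-controlled beta-lactamase reporter measured as 460/530 nm FRET emission ratio; % is scaled to controls: 0 for no effect and ±100 for the full control effect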
How it was run: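 Reporter line: ME-180 cervical carcinoma, SIE-beta-lactamase. Treatment: compound with 40 pM IL-6, 5 hrs, 37 C, in low-serum OPTI-MEM with 10 mM HEPES pH 7.3. Detection: 460/530 nm fluorescence.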

[4] = biological target: Glucocorticoid receptor (Homo sapiens) (UniProt P04150); test: GR-GFP Redistribution (AID 450;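 active = compounds whose dose series gives a full or clear partial fitted curve of increased nuclear translocation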; also: potency is read from the fitted curve at half-maximal effect); details: U2OS GR-GFP nuclear translocation, laser cytometry, 2 h
Glucocorticoid receptor (Homo sapiens), sequence (P04150 whole entry, looked up): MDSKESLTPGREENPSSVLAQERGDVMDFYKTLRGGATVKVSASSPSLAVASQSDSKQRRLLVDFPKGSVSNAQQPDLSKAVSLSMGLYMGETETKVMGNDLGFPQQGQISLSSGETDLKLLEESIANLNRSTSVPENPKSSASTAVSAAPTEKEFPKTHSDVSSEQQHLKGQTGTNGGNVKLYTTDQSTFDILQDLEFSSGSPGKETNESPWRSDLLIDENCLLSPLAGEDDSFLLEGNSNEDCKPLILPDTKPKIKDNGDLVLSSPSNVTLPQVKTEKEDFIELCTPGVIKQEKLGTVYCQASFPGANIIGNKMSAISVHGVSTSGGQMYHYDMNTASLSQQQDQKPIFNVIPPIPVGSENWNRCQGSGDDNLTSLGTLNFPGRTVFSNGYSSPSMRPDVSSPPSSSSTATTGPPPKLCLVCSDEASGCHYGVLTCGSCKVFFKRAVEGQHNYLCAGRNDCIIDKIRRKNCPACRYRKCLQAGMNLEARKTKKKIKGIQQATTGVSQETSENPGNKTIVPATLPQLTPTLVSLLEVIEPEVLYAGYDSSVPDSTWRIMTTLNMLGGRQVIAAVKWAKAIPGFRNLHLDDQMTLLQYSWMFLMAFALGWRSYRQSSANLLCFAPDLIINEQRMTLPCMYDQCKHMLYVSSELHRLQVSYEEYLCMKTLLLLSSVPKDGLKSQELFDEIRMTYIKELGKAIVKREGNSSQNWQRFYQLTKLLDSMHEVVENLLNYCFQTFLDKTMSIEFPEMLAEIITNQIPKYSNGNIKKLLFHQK

Cn1c(O)c(C=NCCCNC2CCCCC2)c(=O)n(C)c1=O
inactive: activity change, negative = inhibition [1] 3.35% | activity change, negative = inhibition [2] -13.3% | outcome [3] | Potency [4] > 20.6 µM

O=c1[nH]c(=O)n(C2CCCCC2)c(O)c1C=NCCCn1ccnc1
inactive: activity change, negative = inhibition [1] 0.159% | activity change, negative = inhibition [2] -4.42% | outcome [3] | Potency [4] > 20.6 µM

COc1ccc(C2SCC(=O)Nc3c2c(=O)[nH]n3C2CCCCC2)cc1 (configuration not stated)
inactive: activity change, negative = inhibition [1] -14.7% | activity change, negative = inhibition [2] 0.11% | outcome [3] | Potency [4] > 20.6 µM

COc1ccc(C(=O)CN2CCOCC2)cc1F
inactive: activity change, negative = inhibition [1] 1.47% | activity change, negative = inhibition [2] 3.56% | outcome [3] | Potency [4] > 20.6 µM

COc1cccc(-n2c(C)nc3ccccc3c2=O)c1
inactive: activity change, negative = inhibition [1] 10.2% | activity change, negative = inhibition [2] 3.48% | outcome [3] | Potency [4] > 20.6 µM

O=c1[nH]c(=O)n(Cc2ccccc2)c(O)c1C=NCCN1CCNCC1
inactive: activity change, negative = inhibition [1] 1.47% | activity change, negative = inhibition [2] -23.3% | outcome [3] | Potency [4] > 20.6 µM

COc1ccc(Cn2c(O)c(C=NCCCn3ccnc3)c(=O)[nH]c2=O)cc1
inactive: activity change, negative = inhibition [1] -15.8% | activity change, negative = inhibition [2] -15.1% | outcome [3] | Potency [4] > 20.6 µM

CC(=O)OC1(Cc2ccccc2)CN2CCC1c1ccccc12 (configuration not stated)
inactive: activity change, negative = inhibition [1] -0.0283% | activity change, negative = inhibition [2] -23.5% | outcome [3] | Potency [4] > 46 µM

COc1ccc(C(=O)CC2C(=O)N(C)C(=O)N(C)C2=O)cc1
inactive: activity change, negative = inhibition [1] 8.4% | activity change, negative = inhibition [2] -29.5% | outcome [3] | Potency [4] > 20.6 µM

O=C(c1ccco1)C12CN3CN(CN(C3)C1)C2
inactive: activity change, negative = inhibition [1] 4.87% | activity change, negative = inhibition [2] -11.2% | outcome [3] | Potency [4] > 20.6 µM

COC(=O)C(c1ccccc1)N1CCCCCC1 (configuration not stated)
inactive: activity change, negative = inhibition [1] 17.9% | activity change, negative = inhibition [2] -19.7% | outcome [3] | Potency [4] > 20.6 µM

CC(=O)OC1N=C(c2ccccc2)c2ccccc2NC1=O (configuration not stated)
inactive: activity change, negative = inhibition [1] -8.32% | activity change, negative = inhibition [2] 11.5% | outcome [3] | Potency [4] > 20.6 µM

OC1(c2ccc(F)cc2)CCNC1 (configuration not stated)
inactive: activity change, negative = inhibition [1] 7.87% | activity change, negative = inhibition [2] -14.3% | outcome [3] | Potency [4] > 20.6 µM

CCOC(=O)C1=C(C)OC(N)=C(C(=O)OCC)[C@@]12C(=O)N(CC(N)=O)c1ccccc12
inactive: activity change, negative = inhibition [1] 1.68% | activity change, negative = inhibition [2] 2.5% | outcome [3] | Potency [4] > 20.6 µM

CC(C)C(=O)N1CCN(CCN=Cc2c(O)n(C)c(=O)n(C)c2=O)CC1
inactive: activity change, negative = inhibition [1] 10.2% | activity change, negative = inhibition [2] -6.53% | outcome [3] | Potency [4] > 20.6 µM

COc1cc2[nH]c(=O)n(-c3cccc(Cl)c3)c(=O)c2cc1OC
inactive: activity change, negative = inhibition [1] 9.62% | activity change, negative = inhibition [2] 13.7% | outcome [3] | Potency [4] > 20.6 µM

O=c1[nH]c(=O)n(-c2cccc(Cl)c2)c(O)c1C=NCCN1CCCCC1
inactive: activity change, negative = inhibition [1] -0.739% | activity change, negative = inhibition [2] -1.95% | outcome [3] | Potency [4] > 20.6 µM

O=c1[nH]c2ccccc2c(=O)n1-c1cccc(Cl)c1
inactive: activity change, negative = inhibition [1] 24.2% | activity change, negative = inhibition [2] -3.58% | outcome [3] | Potency [4] > 20.6 µM
